Drawing on PubChem BioAssay (NCI), this text covers growth for nine molecules.

Among the test systems are SK-MEL-2 melanoma; EKVX NSCLC; SN12C renal; UO-31 renal; TK-10 renal; ACHN renal; CAKI-1 renal; A498 renal; CCRF-CEM leukemia; MOLT-4 leukemia; SR leukemia; OVCAR-8 ovarian; OVCAR-5 ovarian; OVCAR-4 ovarian; SK-OV-3 ovarian; IGROV1 ovarian; OVCAR-3 ovarian; HS 578T breast; NCI/ADR-RES ovarian.
What all share (assay): NCI-60 one-dose screen, 48 h (100 = growth as untreated, 0 = no growth, -100 = all killed)
Common to all, as to settings: 10 µM unless noted

This is part of a sample that, as a whole, favours compounds with a hit. Of some 83,000 tested, about 20% had one in any assay.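 Growth was measured after 48 h exposure to one concentration of compound in 96-well plates. Values under 10 count as active.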 A number with no mark means an inactive call. Calls of active or inactive are those of the source.

With `Cc1cccc(/C=N/n2c(-c3ccc(Cl)cc3)nc3c(Br)cc(Br)cc3c2=O)c1`, the growth in the experiment on SK-MEL-2 melanoma was 72.5%; in the experiment on EKVX NSCLC it was 52.3%; in the experiment on SN12C renal, 47.9%; in the experiment on UO-31 renal, 41.8%; with TK-10 renal it was 26.8%; in the experiment on ACHN renal it was 13.5%. Moreover, the growth is 31.2% in the experiment with CAKI-1 renal; 99.6% with A498 renal; 75.6% with CCRF-CEM leukemia; 55.4% with MOLT-4 leukemia; 73.1% in the experiment on SR leukemia; 32.5% in the experiment on OVCAR-8 ovarian. Moreover, the growth in the experiment with OVCAR-5 ovarian is 50.2%; in the experiment on OVCAR-4 ovarian it was -3.16% (active); with SK-OV-3 ovarian, 39.5%; in the experiment with IGROV1 ovarian it was 31.9%; in the experiment on OVCAR-3 ovarian it was 38.2%; in the experiment on HS 578T breast it was 65.1%. Moreover, the growth in the experiment on NCI/ADR-RES ovarian is 30.5%.
As to `c1ccc2oc(-c3cnc4nonc4n3)cc2c1`, the growth in the experiment on SK-MEL-2 melanoma is 95%; in the experiment with EKVX NSCLC, 71.2%; in the experiment on SN12C renal it was 93%; in the experiment on UO-31 renal, 63.1%; in the experiment on TK-10 renal, 132%; with ACHN renal, 82.3%. In addition, the growth in the experiment on CAKI-1 renal is 86.8%; in the experiment with A498 renal, 103%; with CCRF-CEM leukemia, 95.8%; with MOLT-4 leukemia, 97.2%; in the experiment with SR leukemia it was 106%; in the experiment on OVCAR-8 ovarian, 93.6%. For the same molecule, the growth in the experiment with OVCAR-5 ovarian is 104%; in the experiment on OVCAR-4 ovarian, 106%; with SK-OV-3 ovarian, 84.8%; in the experiment with IGROV1 ovarian, 87.2%; in the experiment with OVCAR-3 ovarian it was 108%; in the experiment with HS 578T breast, 89.2%. For the same molecule, the growth with NCI/ADR-RES ovarian is 92.4%.
As to `COc1cc(/C=N/NC(=O)Cn2c(-c3ccc(C)o3)nc3ccccc32)ccc1OCc1ccccc1`, the growth in the experiment on SK-MEL-2 melanoma is 94.5%; in the experiment with EKVX NSCLC it was 75.2%; with SN12C renal, 95.4%; with UO-31 renal, 61.8%; in the experiment on TK-10 renal, 93.4%; in the experiment on ACHN renal, 85.4%. Besides, the growth in the experiment with CAKI-1 renal is 82.6%; with A498 renal, 78.5%; with CCRF-CEM leukemia it was 80.6%; in the experiment on MOLT-4 leukemia it was 50.2%; with SR leukemia it was 74.5%; in the experiment with OVCAR-8 ovarian, 81.3%. Also, the growth is 88.1% in the experiment on OVCAR-5 ovarian; 91.7% in the experiment with SK-OV-3 ovarian; 94.3% with IGROV1 ovarian; 70.4% with HS 578T breast; 92.6% in the experiment with NCI/ADR-RES ovarian.
Consider `c1csc(-c2cnc3nonc3n2)c1`, for which the growth with SK-MEL-2 melanoma was 105%; in the experiment on EKVX NSCLC it was 101%; in the experiment on SN12C renal it was 86.7%; in the experiment on UO-31 renal, 66.5%; in the experiment with TK-10 renal it was 128%; in the experiment on ACHN renal, 85.7%. For the same molecule, the growth in the experiment on CAKI-1 renal was 90.3%; in the experiment with A498 renal, 88.1%; in the experiment with CCRF-CEM leukemia, 79.7%; in the experiment on MOLT-4 leukemia, 78.9%; with SR leukemia, 39.3%; with OVCAR-8 ovarian, 79.2%. Further, the growth was 107% with OVCAR-5 ovarian; 92.7% in the experiment on SK-OV-3 ovarian; 76.9% in the experiment on IGROV1 ovarian; 84.2% in the experiment with OVCAR-3 ovarian; 92.5% in the experiment with HS 578T breast; 95% in the experiment on NCI/ADR-RES ovarian.
For `O=C(Nc1ccc(-n2ccc3c(NC(=O)c4ccccc4)nccc32)cc1)c1ccc(N2CCOCC2)c(C(F)(F)F)c1`, the growth in the experiment on SK-MEL-2 melanoma was 21%; in the experiment with EKVX NSCLC it was 65.6%; in the experiment on SN12C renal, 41.8%; in the experiment on UO-31 renal it was 0.765% (active); in the experiment with TK-10 renal, 27.6%; in the experiment on ACHN renal, 32.5%. The growth with CAKI-1 renal is 25.6%; with A498 renal, 68.9%; in the experiment with CCRF-CEM leukemia, 26.9%; in the experiment with MOLT-4 leukemia, 30.5%; in the experiment on SR leukemia, 0.458% (active); in the experiment on OVCAR-8 ovarian, 23.6%. The growth is 56.8% in the experiment with OVCAR-5 ovarian; 59.8% in the experiment on OVCAR-4 ovarian; 30.3% in the experiment on SK-OV-3 ovarian; 15.7% in the experiment on OVCAR-3 ovarian; 50% in the experiment on HS 578T breast; 29% in the experiment with NCI/ADR-RES ovarian.
Consider `O=C(Nc1ccccc1)c1cc2ccccc2s1`, for which the growth was 72.2% with SK-MEL-2 melanoma; 85.5% in the experiment on EKVX NSCLC; 91.4% in the experiment with SN12C renal; 71.2% with UO-31 renal; 98.7% in the experiment with TK-10 renal; 94.2% in the experiment on ACHN renal. The growth with CAKI-1 renal was 78.8%; in the experiment on A498 renal, 91.7%; in the experiment on CCRF-CEM leukemia, 44.3%; with MOLT-4 leukemia, 83.3%; in the experiment on SR leukemia, 82.1%; in the experiment on OVCAR-8 ovarian it was 96.9%. Also, the growth with OVCAR-5 ovarian was 81.7%; in the experiment with OVCAR-4 ovarian, 60%; with SK-OV-3 ovarian it was 99.4%; in the experiment on IGROV1 ovarian it was 87.3%; in the experiment on HS 578T breast, 98.5%; in the experiment on NCI/ADR-RES ovarian it was 94.4%.
On to `O=S(=O)(Cc1ccc(Cl)cc1Cl)c1ccc(Cl)cc1`, for which the growth with SK-MEL-2 melanoma is 31.1%; in the experiment with EKVX NSCLC it was 63.4%; in the experiment with SN12C renal, 49.4%; in the experiment with UO-31 renal, 46.2%; with TK-10 renal, 32.6%; with ACHN renal, 55.7%. Besides, the growth in the experiment on CAKI-1 renal was 38.1%; in the experiment on A498 renal it was 42.5%; in the experiment on CCRF-CEM leukemia it was 10.8%; in the experiment on MOLT-4 leukemia, 33.3%; in the experiment with SR leukemia, 24.3%; in the experiment with OVCAR-8 ovarian, 31.9%. Further, the growth is 9.24% (active) in the experiment with SK-OV-3 ovarian; 36.1% in the experiment on IGROV1 ovarian; 1.54% (active) in the experiment on OVCAR-3 ovarian; 63.3% in the experiment with HS 578T breast; -8.57% (active) with NCI/ADR-RES ovarian.
For `c1ccc(CCn2cccc2)nc1`, the growth in the experiment on SK-MEL-2 melanoma is 101%; with EKVX NSCLC, 107%; with SN12C renal, 102%; in the experiment with UO-31 renal it was 94.3%; with TK-10 renal, 99.7%; in the experiment with ACHN renal, 104%. The growth with CAKI-1 renal was 91.1%; in the experiment with A498 renal, 105%; in the experiment with CCRF-CEM leukemia it was 105%; with MOLT-4 leukemia it was 18.7%; in the experiment with SR leukemia, 75.2%; in the experiment on OVCAR-8 ovarian it was 102%. The growth was 103% in the experiment on OVCAR-5 ovarian; 113% in the experiment with OVCAR-4 ovarian; 107% in the experiment on SK-OV-3 ovarian; 121% in the experiment on IGROV1 ovarian; 101% in the experiment on OVCAR-3 ovarian; 120% in the experiment with HS 578T breast. For the same molecule, in the experiment with NCI/ADR-RES ovarian, the growth was 105%.
As to `COc1ccc(-c2nn(C(=O)NCCN(C)C)cc2-c2ccncc2)cc1Cl`, the growth was 32.7% in the experiment with SK-MEL-2 melanoma; 43.4% in the experiment with EKVX NSCLC; 49.6% in the experiment with SN12C renal; 52.6% in the experiment on UO-31 renal; 17.1% in the experiment with TK-10 renal; 47.8% in the experiment on ACHN renal. The growth is 51.1% in the experiment on CAKI-1 renal; 34.2% in the experiment with A498 renal; 47.9% in the experiment with CCRF-CEM leukemia; 34.3% in the experiment on MOLT-4 leukemia; 20.5% with SR leukemia; 20.4% with OVCAR-8 ovarian. The growth was 76.9% in the experiment on OVCAR-5 ovarian; 57.6% with OVCAR-4 ovarian; 9.29% (active) in the experiment on SK-OV-3 ovarian; 54.1% in the experiment on IGROV1 ovarian; 51.3% with OVCAR-3 ovarian; 66.5% with HS 578T breast. Besides, the growth in the experiment on NCI/ADR-RES ovarian was 14.5%.
